MITF primary: blocks human microphthalmia-associated transcription factor; O75030; 650,000 compounds, 0.91% hits; AlphaScreen MITF homodimerization, bead proximity signal; inhibition, % at 2.6 µM; in the data active means inhibition above about 50%;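 further: 0% = vehicle wells with protein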
Target sequence (O75030 whole entry, looked up): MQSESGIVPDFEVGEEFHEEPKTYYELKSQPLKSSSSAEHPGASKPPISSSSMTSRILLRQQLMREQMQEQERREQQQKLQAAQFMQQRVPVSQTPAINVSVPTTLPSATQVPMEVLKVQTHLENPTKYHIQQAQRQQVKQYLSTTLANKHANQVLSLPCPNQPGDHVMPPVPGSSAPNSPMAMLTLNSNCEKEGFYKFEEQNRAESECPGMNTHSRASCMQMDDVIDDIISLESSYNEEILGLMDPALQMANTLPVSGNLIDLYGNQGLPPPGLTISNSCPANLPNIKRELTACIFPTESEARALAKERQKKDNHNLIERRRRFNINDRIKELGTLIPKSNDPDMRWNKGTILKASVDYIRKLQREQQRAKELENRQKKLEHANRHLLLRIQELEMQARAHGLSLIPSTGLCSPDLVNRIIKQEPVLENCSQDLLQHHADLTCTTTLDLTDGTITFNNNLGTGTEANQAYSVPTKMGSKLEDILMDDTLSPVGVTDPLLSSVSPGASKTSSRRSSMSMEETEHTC
TEAD-YAP block: TEAD-YAP interaction inhibition; HEK-TIYL cells, TEAD-Gal4/YAP UAS-luciferase luminescence; inhibition, % at 9.12 µM; 640,000 compounds, 1.4% hits; AID 1259422; in the data active means inhibition above about 32%;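 further: 0% = median of test compound wells and 100% = reference inhibitor wells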
GPR151 ag: activates the human receptor GPR151. Q8TDV0. PathHunter beta-arrestin GPR151 cells, luminescence. activation, % at 11.2 µM. 650,000 compounds, 1% hits. AID 1508602; in the data active means activation above about 4.9%;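 further: 0% = median of compound wells and 100% = cells with positive control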
FBW7 activator: human FBW7 E3 ligase activation, primary screen; Q969H0; AlphaScreen FBW7–phospho-cyclin E peptide binding, activator screen; normalized activity (activation), % at 26.1 µM; 650,000 compounds, 0.13% hits; AID 1259310; in the data active means normalized activity above about 1.9%;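 further: purified mutant Fbw7 with reduced substrate affinity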
MITF inh conf: human MITF inhibition, confirmation | inhibition, % at 2.6 µM | shares compounds with MITF primary | AID 1259372 | AlphaScreen MITF homodimerization, biotin/His-MITF beads | 4,700 compounds, 16% hits;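 active means inhibition above a cutoff derived from the DMSO control wells, cut at about 28% in these data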;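 further: 0% = MITF dimer wells with DMSO only; inhibitors lower the bead chemiluminescence by keeping MITF from dimerizing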
AlphaScreen DR: counter-screen: compounds optically interfering with AlphaScreen | shares compounds with MITF primary | IC50, µM | AlphaScreen optical interference counterscreen, cell-free | 480 compounds, 6% hits; call rule not given here
AlphaScreen intf2: AlphaScreen optical interference, counter-screen; 4,700 compounds, 7.6% hits; LysRS AlphaScreen counterscreen, signal interference, triplicate; shares compounds with MITF primary; inhibition, % at 2.6 µM; AID 1259376;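 active means inhibition above a cutoff derived from the DMSO control wells, cut at about 30% in these data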
An asterisk follows results filed as active; x = no result shown; ! = not active in a repeat. An excerpt weighted towards active compounds, which were near 3.5% of everything screened.

SMILES	MITF primary	TEAD-YAP block	GPR151 ag	FBW7 activator	MITF inh conf	AlphaScreen intf2	others
C=CCNC(=O)COC(=O)c1cc(-c2ccco2)nc2ccccc12	56.7*	5.9	0.0	0.0	64.6*	0.5	AlphaScreen DR=>6.94
COc1ccc(CCNc2nc(NC(C)(C)CO)nc(N3CCCC3)n2)cc1OC	14.8	-2.2	-0.8	0.1	x	x
COc1ccc(Cl)cc1NC(=O)CC(NCc1ccccc1)C(=O)O (centres undefined)	-9.6	-4.3	1.0	0.0	x	x
O=C(Nc1ccc2c(c1)OCO2)c1cc(-c2ccccc2)nc2ccccc12	4.6	-4.3	0.7	-0.2	x	x
CCc1cc(=O)oc2cc(OC)c(Cl)cc12	88.1*	7.6	0.8	0.0	0.3	-0.8
COc1cc(C(=O)N2CCN(C3CCC(c4ccccc4)CC3)CC2)cc(OC)c1OC (centres undefined)	50.7*	0.5	-1.5	0.4	13.1	17.4
Cc1cccc(-n2c(SCC(=O)Nc3nccs3)nnc2-c2cccnc2)c1C	-24.3	-1.1	-0.8	-0.2	x	x
O=C(Cc1ccccc1)Nc1cc(C(=O)O)cc(C(=O)O)c1	-16.7	3.3	-0.5	0.0	x	x
NC(=O)c1ccc(N=Cc2cc3c(cc2[N+](=O)[O-])OCO3)cc1	58.0*	-6.0	-1.2	-0.5	75.9*	9.5	AlphaScreen DR=>6.48
CCCn1c(SCC(=O)Nc2ccccc2)nnc1-c1ccccc1	-5.2	-3.2	0.0	-0.2	x	x
CC(C)COc1ccc2c(c1)Sc1ccccc1N2CCN(C)C	53.7*	3.1	1.4	-0.3	20.5	20.4
N#Cc1ccc(NC(=O)CCCOc2ccc(Br)cc2)cc1	0.3	-12.7	0.1	0.3	x	x
COc1ccc(Br)c(C(=O)N/C(=C/c2cccc([N+](=O)[O-])c2)C(=O)Nc2cc(Cl)ccc2C)c1	-6.9	10.0	0.2	0.0	x	x
O=C(NCc1cccs1)Nc1ccccc1	-3.9	-13.6	0.2	0.1	x	x
CCc1ccccc1NC(=O)CC1Sc2ccc(C(F)(F)F)cc2NC1=O (centres undefined)	12.1	6.5	0.7	0.2	x	x
N#Cc1c(NC(=O)c2ccc3ccccc3c2)sc2c1CCC2	-3.9	-4.4	1.1	0.2	x	x
Cc1cc(O)c(C(C[N+](=O)[O-])c2c[nH]c3ccccc23)c(=O)o1 (centres undefined)	18.5	2.4	-0.6	0.8	x	x
O=C(CN1CCN(C(=O)c2nc3ccccc3s2)CC1)c1cccs1	1.7	-48.0	-3.1	-0.3	x	x
CN(CCc1ccccn1)Cc1ccccc1F	79.4*	-1.0	0.5	0.2	1.6	19.2
CSc1ccccc1NC(=O)CC1Sc2ccc(C(F)(F)F)cc2NC1=O (centres undefined)	55.6*	-3.7	-0.6	-0.2	-3.6	-6.5
Fc1ccccc1CN1CCC(N2CCN(c3ccccc3)CC2)CC1	53.1*	-3.8	-0.8	-0.2	2.2	8.9
O=C(c1ccccn1)N1CCN(c2ccc(-c3ccccn3)nn2)CC1	123.4*	-9.9	-1.1	-1.5	112.0*	100.6*
CC1=NN(c2ccc(Br)cc2)C(=O)/C1=C\c1ccc(N(C)C)cc1	0.7	-9.0	0.6	0.1	x	x
CCCN(CCC)CCCNS(=O)(=O)c1ccc2c(c1)CCN2C(=O)CC	10.1	1.9	-0.3	0.1	x	x
FC(F)(F)c1ccccc1CN1CCN(c2ncccn2)CC1	50.8*	6.6	0.6	0.3	15.4	6.5
SMILES	MITF primary	TEAD-YAP block	GPR151 ag	FBW7 activator	MITF inh conf	AlphaScreen intf2	others
O=C(CCCn1c(=S)[nH]c2cc3c(cc2c1=O)OCO3)N1CCN(Cc2ccccc2)CC1	-7.6	-2.5	-0.2	-0.3	x	x
Brc1ccc(CN2CCN(Cc3ccco3)CC2)cc1	86.0*	-4.0	-0.7	0.1	9.2	19.9
C=CCc1cc(C)ccc1OCCCN1CCOCC1	72.4*	4.6	4.0	-0.1	-11.8	37.5*
CCOc1cc(CN2CCN(S(C)(=O)=O)CC2)ccc1OC	55.0*	-14.9	-1.2	0.2	-9.3	-2.2
Cc1cccc(-n2nc([N+](=O)[O-])c(=Nc3ccc(F)cc3)n2O)c1	72.2*	-14.9	-0.6	-0.2	8.8	6.2
O=C(NCc1ccco1)c1ccc(CS(=O)c2ccc(Br)cc2)o1 (centres undefined)	76.9*	-1.3	0.7	-0.1	-11.3	-1.6
COc1ccc(-c2ccc(NCCCN(C)C)nc2)cn1	19.1	-2.4	-0.8	0.0	x	x
Cn1cc(-c2ccc3nc(Nc4ccc(-n5cnc(N6CCOCC6)n5)cc4)ncc3c2)cn1	36.0	-8.4	0.3	0.1	x	x
OCCN(Cc1ccccc1)Cc1cccc(C(F)(F)F)c1	51.8*	-8.4	-0.6	0.1	-12.5	-3.6
COc1cc(CN2CCN(CC3CC4C=CC3C4)CC2)cc(OC)c1O (centres undefined)	66.4*	-8.3	-0.9	0.0	9.2	27.0
CC(CCn1cccn1)N1CCC2(CC1)CC2C(=O)NCC1(c2ccccc2)CCCC1 (centres undefined)	-11.9	7.0	-0.6	0.1	x	x
CCc1n[nH]c(=S)n1N=C1CCC(C)CC1 (centres undefined)	59.4*	2.5	0.5	0.3	-0.7	-2.1
CCC(Sc1nncn1C)C(=O)Nc1sc2c(c1C#N)CCCC2 (centres undefined)	19.4	9.8	-0.2	-0.1	x	x
CCOc1ccc(C(=O)NC(=S)Nc2ccc(S(N)(=O)=O)cc2)cc1	52.6*	10.2	-0.8	0.8	-9.9	-6.8
CC(C)NC(=O)C1CCN(Cc2ccccc2Cl)CC1	53.8*	4.1	0.0	-0.2	-9.6	-5.6
O=C(c1cccc(F)c1)N1CCN(Cc2ccccn2)CC1	43.2	-5.2	1.4	-0.2	x	x
C=CCN1C(=O)C(=O)/C(=C(\O)c2ccc(Br)cc2)C1c1cccc(OC)c1 (centres undefined)	3.5	-1.2	0.8	0.0	x	x
O=C(c1cc(F)cc(F)c1)N1CC[C@@H](c2ccccc2)[C@H](O)C1	53.2*	-3.2	-0.6	0.0	-2.5	6.9
C/C(CC(=O)Nc1cccc2c1CCCC2)=N\NC(=O)c1cccc(O)c1	5.1	13.9	-1.0	0.0	x	x
COCCN(Cc1ccccn1)C(Cc1ccccc1)C1CCN(Cc2cnn(C)c2)CC1 (centres undefined)	-2.0	-2.4	-0.8	-0.2	x	x
COc1ccc(CN2CCN(Cc3ccccc3Br)CC2)c(OC)c1OC	80.9*	-6.3	-1.0	-0.1	18.5	8.0
C/C(=N\Nc1ccc(S(=O)(=O)O)cc1)c1ccc([N+](=O)[O-])o1	60.1*	-1.6	0.1	-0.1	40.0*	2.2	AlphaScreen DR=>6.48
CN1CCN(C(=O)c2ccc(-c3nc(Nc4ccccc4)c4ncn(C5CCCCC5)c4n3)cc2)CC1	75.4*	-13.8	0.6	0.0	40.5*	3.4	AlphaScreen DR=>7.63
C=C(C)CN(CC)Cc1ccc([N+](=O)[O-])o1	64.9*	-1.8	1.5	-0.2	23.2	16.1
COc1ccc(C(=O)C2CCCN(Cc3ccc(N4CCNC4=O)cc3)C2)cc1OC (centres undefined)	14.8	-4.1	0.3	0.0	x	x

High-throughput results deposited in PubChem BioAssay by The Scripps Research Institute Molecular Screening Center.
